# About 37,000 (12%) of roughly 300,000 compounds were called active. The sample as a whole holds a higher share of actives than the screen did. Values without a mark were called inactive. Cut-off read from the data, not from the text of the source: active = max response mostly above about 13% (no sharp cut-off); inactive = mostly below about 14%.
# Experiment: Cycloheximide Counterscreen for Small Molecule Inhibitors of Shiga Toxin; note: read at 38.3 µM for the half of the compounds with a filed dose; 0% is about no effect
# Conditions: cell reporter, cycloheximide protein synthesis inhibition counterscreen; stronger effect = higher value
row,SMILES,max response
1,O=C(/C=C/c1ccc(Cl)cc1Cl)c1cccnc1,2.63%
2,Cc1[nH]c2ccccc2c1C(=O)COC(=O)c1c(-c2ccccc2)noc1C,-1.13%
3,COc1cccc(CNC(=O)CCC2CCCN(C(=O)c3ccoc3C)C2)c1 (stereo unspecified),5.76%
4,Cc1cc(/C=C2/SC(=O)N(CC(=O)OC(C)C)C2=O)c(C)n1C,44% (active)
5,O=C(O)c1ccc(COCC(F)(F)F)cc1,-3.85%
6,Cc1cccc(CNS(=O)(=O)c2ccc(-c3cnc(C4CC4)o3)cc2)c1,18.8%
7,COc1ccc(N(C)C(=O)C2CCN(S(=O)(=O)c3cccc4nsnc34)CC2)cc1,-1.67%
8,CN1CCc2ccccc2C1Cc1ccccc1NC(=O)c1sc2ccccc2c1Cl (stereo unspecified),5.79%
9,COc1ccc(Nc2ncc(F)c(N3CCOCC3)n2)cc1,27.6% (active)
10,O=C(NCC(=O)N1CCN(c2ccccc2O)CC1)c1ccc2ccccc2c1,1.36%
11,CCOc1cc(C2/C(=C(/O)c3ccc(S(=O)(=O)N4CCCCC4)cc3)C(=O)C(=O)N2CCOC)ccc1O (stereo unspecified),-6.09%
12,CN(CC(=O)NCCN1CCOCC1)S(=O)(=O)c1ccc(F)cc1,-1.49%
13,COC(=O)/C(=C\Nc1ccccc1)NC(=O)c1ccc(Cl)cc1Cl,16.3%
14,Cc1cc(NS(=O)(=O)c2ccc(NC(=O)C(C)Oc3cccc(C)c3C)cc2)nc(C)n1 (stereo unspecified),-0.471%
15,CN(C)c1ccnc2sc(C(=O)c3ccccc3)c(N)c12,57.9% (active)
16,Cc1cnc(C(=O)N2CCCC(C(=O)c3ccc(C(F)(F)F)cc3)C2)cn1 (stereo unspecified),-6.02%
17,COc1cccc(CNC(=O)COc2cc(O)c3c(c2)OC(C)(C)CC3=O)c1,6.81%
18,COCCNC(=O)Nc1ccc2nc(-c3ccco3)c(-c3ccco3)nc2c1,-4.08%
19,COc1ccc(-c2nn(CCC#N)cc2C(=O)O)cc1,0.75%
20,C=C(C)COc1ccc(-c2ncncc2-c2ccc(OC)cc2)c(O)c1,13.2%
21,CN1C2CCC1/C(=C\c1ccccc1Cl)C(=O)/C2=C\c1ccccc1Cl,-1.18%

row,SMILES,max response
1,O=C(NCc1cc(C(F)(F)F)cc(C(F)(F)F)c1)C1CC(c2cccc(F)c2)=NO1 (stereo unspecified),-1.65%
2,COc1ccc(N2CCN(C(=O)c3ccccc3NC(=O)C3=C(C)OCCS3)CC2)cc1,-5.37%
3,C=CCN(c1ccc(C(N)=O)cc1)S(C)(=O)=O,-1.24%
4,CCN(c1ccccc1)S(=O)(=O)c1cc2c(cc1C)n(C)c(=O)c(=O)n2C,1.1%
5,CC(=O)Nc1ccc(/C(C)=N/NC(=O)CN(c2ccccc2Br)S(C)(=O)=O)cc1,8.32%
6,C#CCNC(=O)C1=C[C@@H](c2ccccc2)[C@H](CCCO)[C@@H](OCC)O1,0.207%
7,Cc1ccc(C2CN(C)CC2C(=O)c2ccc(F)cc2)cc1 (stereo unspecified),-3.61%
8,Cn1c(SCC(=O)Nc2ccc(Cl)cc2)nc(O)cc1=O,-0.536%
9,C/C(Cc1ccccc1)=N\NC(=O)CNC(=O)c1ccc2c(c1)OCCO2,-2.54%
10,Cc1cc(-n2cnc(-c3cn(C)nc3C)n2)no1,21.3% (active)
11,Cc1ccc(-c2csc(N(Cc3ccco3)C(=O)c3cccs3)n2)cc1,16.7% (active)
12,O=C(CSCc1cccs1)N1CCCC1,31.1% (active)
13,Cc1ccc(O)c(CNc2nc3ccccc3[nH]2)c1,19.7% (active)
14,Cc1nc(N2CCOCC2)sc1C(=O)NN,-3.93%
15,CN(C)CCCSc1ccccc1NC(=O)/C=C/c1ccccc1,5.31%
16,CC1CN(CC(=O)NC(C)c2ccccc2)CC(C)O1 (stereo unspecified),-1.49%
17,COc1ccc(CCNC(=S)N2CCN(S(=O)(=O)c3ccc(Cl)cc3)CC2)cc1,-4.46%
18,Cc1cc(C)nc(S/C=C/C(=O)c2ccccc2)n1,109% (active)
19,COc1ccc(S(=O)(=O)n2cnc3ccccc32)c(C)c1,8.08%
20,CC1CC(C)CN(C(=O)CSc2ccsc2[N+](=O)[O-])C1 (stereo unspecified),25.5%
21,Cc1ccc(C(=O)Nc2nnc(-c3cccs3)s2)cc1C,13.9%

row,SMILES,max response
1,Cc1[nH]c2ccc(C(=O)N3CCN(C)CC3)cc2c1C,28% (active)
2,Cn1c(=N)n(CC(O)c2ccccc2)c2ccccc21 (stereo unspecified),70.1% (active)
3,O=C(NCc1ccccc1Cl)C1CCCO1 (stereo unspecified),-1.7%
4,Cc1cccc(NC(=O)C2CCN(C(=O)NC3CCCCC3)CC2)c1,-6.02%
5,Cc1c(CN2CCC(CO)(CCOc3ccccc3)CC2)[nH]c2ccc(Cl)cc12,-1.37%
6,Cn1c(=O)c2c(nc(NCCNC(=O)c3ccco3)n2Cc2ccccc2F)n(C)c1=O,-1.04%
7,CCc1ccc2nc3sc(C(=O)Nc4nnc(CC)s4)c(N)c3cc2c1,17.3%
8,Cc1ccc(C)c(NS(=O)(=O)c2c(C)[nH]c(C)c2C(=O)N2CCCCC2)c1,-4.94%
9,O=C(N/C(=C\c1ccc([N+](=O)[O-])cc1)C(=O)N1CCCCC1)c1ccco1,-1.29%
10,O=C1Nc2ccccc2/C1=C/c1ccnc2ccccc12,-4.29%
11,O=C(CC1SC(=Nc2ccccc2)N(Cc2ccccn2)C1=O)Nc1cccc(Cl)c1 (stereo unspecified),14.9% (active)
12,CC(C)CC[n+]1ccn(C2=C([O-])c3ccccc3C(=O)/C2=N\S(=O)(=O)c2ccccc2)c1,-1.98%
13,Cc1ccc(NC(=O)C(=O)NCc2ccc(/C=N/NC(=O)c3c(C)nc4cc(C)ccn34)o2)cc1,6.74%
14,Cc1ccc(-c2noc(CCC(N)=O)n2)cc1,15.6% (active)
15,CCN(CC)c1ccc2cc(C(N)=O)/c(=N\NC(=O)c3ccncc3)oc2c1,5.35%
16,CCOC(=O)C1CCN(S(=O)(=O)c2ccc3c(c2)N(C(C)=O)CCO3)CC1,2.65%
17,O=C1NC(c2ccncc2)Nc2sc3c(c21)CCCC3 (stereo unspecified),26.5% (active)
18,COC(=O)C1=C(C)N(C(C)c2ccccc2)C(=O)/C1=C\c1ccco1 (stereo unspecified),12.5%
19,CC(=O)Nc1ccc(C(=O)C(Cc2ccccc2)N(C)C)cc1 (stereo unspecified),9.54%

# Source: PubChem BioAssay AID2314 (National Center for Advancing Translational Sciences (NCATS), 2010)
